BAZ2B inh: qHTS Assay for Inhibitors of BAZ2B. 4.4% of 360,000 active. Potency, µM (doses to about 114 µM), for inactives: top-dose activity change, negative = inhibition, actives largely listed as inhibitors. AlphaScreen BAZ2B-H3K14Ac peptide displacement. AID 504333, 2011; also: % is scaled to controls: 0 for no effect and ±100 for the full control effect; nearly all actives have a fitted effect of over 60% in size
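AlphaScreen displacement: compounds (up to 110uM) incubated 30 min at room temperature with a preformed 50 nM BAZ2B/50 nM biotinylated H3K14Ac peptide complex in PBS pH 7.4 with Tween-20. Donor and acceptor beads at 10 ug/mL final added, 20 min light-protected before reading.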
Sfp inh: qHTS Assay for Inhibitors of Bacillus subtilis Sfp phosphopantetheinyl transferase (PPTase). Biochemical Sfp PPTase activity, qHTS. Potency, µM, inactives show largest response in the series, negative = inhibition, actives largely listed as inhibitors. 3.5% of 310,000 active. AID 1490, 2009;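 also: the enzyme is Sfp with the accession as filed and its product quenches rhodamine fluorescence; 0% = enzyme reaction without inhibitor and -100% = no enzyme wells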
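Reaction rates are the 30-min fluorescence difference (ex 525, em 598 nm) in wells containing 15 nM Sfp, 5 uM rhodamine-CoA and 12.5 uM BHQ-2-YbbR at pH 7.6 with 10 mM MgCl2.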
JMJD2A Tudor inh: qHTS Assay for Inhibitors of JMJD2A-Tudor Domain. AlphaScreen JMJD2A-Tudor / H3K4me3 peptide binding. Lysine-specific demethylase 4A (Homo sapiens), O75164. Potency, µM (titrated, usually from 114 µM), for inactives: at the highest dose activity change, negative = inhibition, hits mostly inhibitors. 4.4% of 390,000 active; also: % is scaled to controls: 0 for no effect and ±100 for the full control effect; nearly all actives have a fitted effect of over 50% in size
HP1b binding inh: HTS for Inhibitors of HP1-beta Chromodomain Interactions with Methylated Histone Tails; Chromobox protein homolog 1 (Homo sapiens), P83916; AlphaScreen HP1-beta / biotin-H3K9me3 peptide binding; Potency, µM (top dose mostly 114 µM), for inactives: at the highest dose activity change, negative = inhibition, hits mostly inhibitors; 0.56% of 390,000 active; also: nearly all actives have a fitted effect of over 70% in size
Target sequence (P83916 whole entry, looked up): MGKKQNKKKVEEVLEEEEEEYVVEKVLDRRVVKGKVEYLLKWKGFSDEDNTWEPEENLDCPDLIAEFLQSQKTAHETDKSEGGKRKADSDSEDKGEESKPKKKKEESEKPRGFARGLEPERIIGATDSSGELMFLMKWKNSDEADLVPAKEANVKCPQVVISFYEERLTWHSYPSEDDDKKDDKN
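HP1-beta protein (50 nM final) preincubated 30 min at room temperature with biotinylated H3(1-18)K9me3 peptide (50 nM) in PBS pH 7.4, 0.01% Tween-20, then compound added for 30 min. AlphaScreen streptavidin donor/nickel chelate acceptor beads (10 ug/mL final), 30 min dark, luminescence read.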
12-LOX inh: Primary qHTS assay for inhibitors of human arachidonate 12S-lipoxygenase (ALOX12): Round 2; Potency, µM (highest dose often 108 µM), for the others: at the top dose activity change, negative = inhibition, hits mostly inhibitors; purified 12hLO, xylenol orange hydroperoxide absorbance; AID 1671190, 2021; 1.1% of 580,000 active; Polyunsaturated fatty acid lipoxygenase ALOX12 (Homo sapiens), P18054; also: % is scaled to controls: 0 for no effect and ±100 for the full control effect
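Hydroperoxide product was detected by ferrous iron/xylenol orange as the 573 to 405 nm absorbance ratio. Arachidonic acid at 40 uM (final) was turned over for 30 min at room temperature by 150 nM human 12hLO, pH 7.0 Hepes buffer, after 15 min compound preincubation.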
G9a block: qHTS Assay for Inhibitors of Histone Lysine Methyltransferase G9a | 8.8% of 350,000 active | Potency, µM (titrated, usually from 102 µM), inactives show top-dose activity, negative = inhibition, usual class: inhibitors | Histone-lysine N-methyltransferase EHMT2 (Homo sapiens), Q96KQ7 | AID 504332, 2011 | G9a H3K9 monomethylation, AlphaScreen, 2 h; also: % is scaled to controls: 0 for no effect and ±100 for the full control effect; nearly all actives have a fitted effect of over 75% in size
Target sequence (Q96KQ7 913-1193 limits assumed): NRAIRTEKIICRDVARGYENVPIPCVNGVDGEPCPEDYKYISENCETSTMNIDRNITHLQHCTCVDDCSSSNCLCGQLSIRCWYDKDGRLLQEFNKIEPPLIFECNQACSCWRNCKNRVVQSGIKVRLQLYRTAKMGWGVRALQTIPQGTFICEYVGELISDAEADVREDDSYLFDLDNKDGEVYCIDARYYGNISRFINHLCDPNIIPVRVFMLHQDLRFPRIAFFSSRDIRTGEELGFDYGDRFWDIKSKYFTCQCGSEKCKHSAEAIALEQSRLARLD
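G9a (20 nM) preincubated 15 min RT with compounds, then 500 nM biotinylated H3K9 peptide and 20 uM SAM added; 2 h RT reaction. Monomethyl-H3K9 product detected by AlphaScreen with anti-H3K9me1 antibody, streptavidin donor and anti-rabbit IgG acceptor beads.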
* hit, by the source's call; i = inactive; ? = inconclusive; . = no result shown; [ ] = dose if it differs, or a comment. Hits are enriched below; roughly 8.7% of the tested compounds scored in any of these assays. Calls follow the shape of the dose curve; as a rule, active = well fitted curve in the direction sought with a large enough effect; inconclusive = small, poorly fitted or top-dose-only effect, or another doubt; inactive = no such curve, though single readings can be large; an effect the other way counts as inactive or inconclusive. Potency is read from the fitted curve at half-maximal effect.

SMILES	BAZ2B inh	Sfp inh	JMJD2A Tudor inh	HP1b binding inh	12-LOX inh	G9a block
Cc1ccc(S(=O)(=O)N2CCN(C(=O)C3CC(=O)Nc4cc(F)ccc43)CC2)c(C)c1 (centres undefined)	.	.	.	.	-21.4%	.
O=[N+]([O-])c1ccc(Cl)c(/C=N/n2c(-c3cccnc3)n[nH]c2=S)c1	-18.7%	8.0%	.	.	.	5.62µM*
COc1ccc(N2CCN(C(=O)c3cccc(NC(=O)c4nsc5ccccc45)c3)CC2)cc1	7.94µM*	.	?	?	-13.0%	10µM*
Cc1cc(C)cc(C(=O)N/N=C/c2ccoc2)c1	-1.2%	26.7%	-13.4%	21.4%	-0.3%	44.8%
CC1=C(C#N)C(=O)N(C2CCS(=O)(=O)C2)C(=O)/C1=C\c1ccc(C)o1 (centres undefined)	44.7µM*	12.6µM*	.	.	.	20µM*
COc1ccccc1NC(=O)CSc1n[nH]c(-c2ccco2)n1	.	.	-32.5%	-17.3%[57 µM]	44.3%	.
CCC(=O)Oc1cc2c(c3oc(=O)cc(-c4ccccc4)c13)CCC(C)(C)O2	.	.	.	.	9.4%	.
Cc1ccc(N2CC(c3noc(-c4ccc5c(c4)OCO5)n3)CC2=O)cc1 (centres undefined)	.	.	.	.	18.0%	.
O=C1c2ccccc2-c2onc3ccc(NCc4ccco4)c1c23	111.9%	-15.3%	?	i	.	i
Cc1nc(N2CCCC2)ncc1-c1cc(=O)[nH]c(N2CCc3ccccc3C2)n1	.	.	.	.	-5.0%	.
Cc1ccc(NC(=O)C2(c3ccccc3)CCCC2)cc1	.	.	.	.	14.9%	.
CCN(CC)CCN1C(=O)/C(=C\c2ccc(Cl)c([N+](=O)[O-])c2)SC1=Nc1ccc(OC)cc1	10µM*	44.7µM*	17.8µM*	11.2µM*	?	11.2µM*
CC(C)NC(=S)N(C)C1(c2ccccc2Cl)CCCCC1=O (centres undefined)	-6.3%	12.6%	-8.4%	32.8%	2.3%	14.8%[59 µM]
COc1ccc(C)cc1Nc1n[n+](-c2ccccc2)c(-c2ccc(NC(C)=O)cc2)s1	?	?	-29.7%	42.4%	-16.4%	31.6µM*
O=C(NCc1ccco1)/C(=C/c1ccco1)NC(=O)c1ccco1	-0.1%	-28.5%	-12.5%	12.7%	-17.6%	39.8µM*
Cc1ccc(-c2cc(C(=O)Nc3nccs3)c3ccccc3n2)o1	-36.3%	?	?	17.0%	1.41µM*	4.47µM*
CN1CCN(c2ccc(S(=O)(=O)N3CCCCC3)cc2NC(=O)Cc2c(F)cccc2Cl)CC1	-6.7%	.	-24.0%	-6.4%	?	44.7µM*
COC(=O)C1=C(C)N(Cc2ccc(Br)cc2)C(=S)NC1c1cccc(Br)c1 (centres undefined)	.	.	.	.	39.8µM*	.
COC(=O)COc1cc(C)cc2oc(=O)cc(-c3ccccc3)c12	.	.	.	.	-0.6%	.
CCCCc1ccc(-c2cc(C(=O)NC3CC3)c3cc(Br)ccc3n2)cc1	.	.	.	.	-16.9%	.
CC1=NN(c2ccc(C(F)(F)F)cn2)C(=O)C1	8.91µM*	-1.8%	79.4µM*	40.1%	0.4%	-7.5%
Cc1ccccc1S(=O)(=O)N1CCC(n2c(CC(C)C)nc3cccnc32)CC1	.	.	.	.	-6.5%	.
Cc1[nH]cnc1-c1nccn1CCCOC1CCN(C)CC1	.	.	.	.	114.6%	.
CCSc1ccccc1C(=O)NCC(C)C	.	.	.	.	10.8%	.
COc1ccc(OCC(=O)NNC(=O)Cn2c(=O)cnc3ccccc32)cc1	?	.	-1.4%	43.7%	-2.1%	70.8µM*
CCOc1ccc(S(=O)(=O)N2CCOCC2)cc1NC(=O)c1ccc(N2CCCC2=O)cc1	-4.1%	.	-7.6%	18.0%	1.8%	31.6µM*
CC(C)(C)c1cc(NCc2cccnc2)n2ncc(-c3ccccc3)c2n1	.	.	.	.	-0.4%	.

Assay outcomes (PubChem BioAssay)
